“And” between values parts separate entries of the source, which are not always exact repeats. Equal entries are not always repeated. Among all 230,000 compounds or so, about 310 (0.13%) were called active. Another 2% or so got no clear call; they are omitted. This is one part of a sample in which actives are shown more often than they occur. Unmarked numbers belong to inactive results. Calls follow the shape of the dose curve; as a rule, active = well fitted activation curve with a large enough effect; inconclusive = small, poorly fitted or top-dose-only effect; inactive = no such curve, though single readings can be large or run the other way.

This experiment can be described thus: qHTS Multiplex Assay to Identify Dual Action Probes in a Cell Model of Huntington: Cytoprotection (ATP). Also: nearly all actives have a fitted effect of over 45% in size.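 As to cytoprotection (ATP increase): toxic huntingtin expression switched on by the ecdysone agonist tebufenozide; % of control where 0% means no effect.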 The settings on record: PC12 HTT-Q103 induced, ATP luminescence, 40 h; series mostly up to 56.4 µM; cytoprotection (ATP increase): at the top concentration. An excerpt: NIH Chemical Genomics Center [NCGC]
NIH Molecular Libraries Probe Production centers Network [MLPCN]
Assay Submitter (PI): Wei Zheng
Huntington's disease is a neurodegenerative disorder caused by a trinucleotide repeat expansion in Exon 1 of the Huntingtin gene. The CAG trinucleotide encodes glutamine and polyglutamine expansions cause cell death in selective areas of the brain. Huntington polyglutamine repeats have the tendency to form aggregates which are observable in later stages of the disease. The exact nature of the aggregates, whether toxic, protective, or insignificant, is unclear.
A stable PC12 cell line containing a gene fusion of Exon 1 of the Huntingtin gene linked to GFP under the control of the inducible ecdysone promoter were used as the cell-based model of Huntington Disease for high throughput screening. Exon 1 of the Huntingtin gene contained an expansion of 103 polyglutamines (Q103) which, when expressed, caused cell death and distinct, bright GFP aggregates. The amount of cell death and the size and intensity of GFP aggregates increased over time and induction level. The cell death were quantified with a measurement of ATP content in the cells. A maximal 40-50% of cell death was observed when the Huntington gene was induced in this cell line.
We optimized this assay in a homogeneous 1536 well format. A quantitative high throughput screen (qHTS) was conducted on the PC12 cells which were induced to express the toxic fusion construct. Small molecules which prevented cell death were identified by using a luminescent ATP quantification method (Perkin Elmer's ATPlite).
PC12 cells stably containing a construct with an ecdysone inducible promoter expressing GFP fused to the exon 1 of HTTQ103 (Huntington protein which containing a 103 ployglutamine expansion) were used.
NCGC Assay Protocol Summary:
Sequence, Parameter, Description
1, Reagent, 5 uL 1500 cells/well 1536 TC treated White clear bottom plate
2, Compound, 23 nL Tebufenozide inducer (100 nM final) to all columns
3, Compound, 23 nL 40 uM to 0.5 nM Libraries
5, Reagent, 5 ul ATPLite cell death assay reagent
6, Detector, 4 sec integration with a Viewlux Luminescent
Media consisted of phenol red free DMEM + 5% equine serum (Hyclone # SH30072.03 ), 5% supplemented Bovine Calf Serum (Hyclone # SH30074.03 ), 1x pen/strep, no G418
Control columns: 1 = DMSO, 2= 2 uM teb dilns (1:1), 4 = 100 nM Teb inducer. Sample columns received 100 nM Teb.
In general terms: qHTS replaces the single test concentration by a dilution series.
Take `CCCCC/C=C\C/C=C\C/C=C\CCCCC(=O)NCC(=O)O`: the “cytoprotection (ATP increase)” value was 19.8%.
The same measure, in the same setting: next, `COC(=O)C1=C(C(=O)OC)[C@@H]2Nc3ccccc3[C@@]23C[C@@H](C(=O)OC)N(S(=O)(=O)c2ccc([N+](=O)[O-])cc2)C3=N1`: 9.32% [at 10 µM]; `O=P(O)(O)OC[C@H](O)CO`: 2.81%; `CC(C)(C)OC(=O)NCCCC1=CC2=CC(=O)C(C)(OC(=O)c3ccco3)C(=O)C2=CO1` (stereo not drawn): -5.66%.
`NC(=O)c1c(NC(=O)CSc2nc(N)cc(=O)[nH]2)sc2c1CCCC2`: the cytoprotection (ATP increase) is 2.28% [at 10 µM].
Take `CC1(OC(=O)C2CCCC2)C(=O)C=C2C=C(c3ccc(C#N)cc3)OC=C2C1=O` (stereo not drawn): the “cytoprotection (ATP increase)” value is 14.5%.
As to `COc1cc2c(cc1OC)[C@@H](Cc1cc(OC)c(OC)c(OC)c1)[N+](C)(CCCOC(=O)CC/C=C/CCC(=O)OCCC[N+]1(C)CCc3cc(OC)c(OC)cc3[C@H]1Cc1cc(OC)c(OC)c(OC)c1)CC2` (stereo partly drawn), the “cytoprotection (ATP increase)” value was 6.54%.
The same measure, in the same setting: in the case of `CCCCC/C=C\C/C=C\C/C=C\CCCCCCC(N)=O` it was 26.9%; in that of `C=CCC(C)(O)c1ccco1` (stereo not drawn), “inactive”; in that of `Cc1ccc(CC2(O)CCN(CCOc3ccc(O)cc3)CC2)cc1`, -66.8%.
As to `COCOc1cc(OC)ccc1C(=O)/C=C/c1ccc([N+](=O)[O-])cc1`, the “cytoprotection (ATP increase)” value was -28.1%.
With `CCCCc1nnc(NC(=O)CSc2nc(N)cc(=O)[nH]2)s1`, the Potency is 3.16 µM (active).
Regarding `COC(=O)C(C(=O)OC)[C@@H](NC=O)c1ccccc1`, the “cytoprotection (ATP increase)” value was -30.4%.
Same read-out and setting: in the case of `COc1cccc([C@@H]2Oc3ccc(Br)cc3C(=O)[C@H]2OC(=O)NCCc2ccc(OC)c(OC)c2)c1` it was -49.1%; in that of `C=C1O[C@@](CO)(n2cnc3c(N)ncnc32)[C@H](O)[C@@H]1O`, -56.7%; in that of `COc1ccc(N2CCN(CCNC(=O)c3nnc(Cc4c(F)cccc4Cl)o3)CC2)cc1`, 7.41% [at 0.074 µM].
`O=C1OCCN1C(=O)[C@H]1[C@H](c2ccccc2)C(c2ccc(F)cc2)=NN1c1ccccc1`: the “cytoprotection (ATP increase)” value is -95.6%.
For the compound `CC1(C)O[C@@H]2C[C@@H]3[C@H]4C[C@@H](F)C5=CC(=O)C=C[C@]5(C)[C@@]4(F)[C@@H](O)C[C@]3(C)[C@]2(C(=O)CO)O1`, the cytoprotection (ATP increase) result is “inactive”.
As for `O=C(N/N=C/c1cccc2cccnc12)[C@H]1C[C@@H]1c1ccccc1`, the cytoprotection (ATP increase) was 23.6% [at 10 µM].
As to `C/C=C1\C2C=C(C)CC1(N)c1ccc(=O)[nH]c1C2` (stereo not drawn), the cytoprotection (ATP increase) result was “inactive”.
As for `CCC(C)[C@@H](N)C(=O)O` (stereo partly drawn), the cytoprotection (ATP increase) result is “inactive”.
On the same count and under the same terms, in the case of `CCN1C(=O)N[C@@H](c2ccccc2)C(C(=O)OC)=C1C` it was -11.9% [at 10 µM]; in that of `CC(C)=CCN1CCC2(CCc3ccccc32)CC1`, -37.2%; in that of `COCCN(C(=O)c1ccccc1F)c1c(N)n(Cc2ccccc2)c(=O)[nH]c1=O`, 6.32%.
For `C=CC1=C2C=C(C3CC3)N(CC(C)C)C=C2C(=O)C(C)(OC(=O)c2ccco2)C1=O` (stereo not drawn), the cytoprotection (ATP increase) is -19.6% [at 10 µM].
Consider `COC(=O)C1=C(C(=O)OC)[C@@H]2N(C)c3ccccc3[C@@]23C[C@@H](C(=O)OC)N(C(C)=O)C3=N1`, for which the cytoprotection (ATP increase) was 0.243% [at 10 µM] and 2.58% [at 10 µM].
On to `CC(=O)c1cnn(-c2cc(Oc3ccc(F)cc3)ncn2)c1C`, for which the cytoprotection (ATP increase) entry is “inactive”.
For `O=C(c1cc2ccccc2o1)N1CCN(Cc2ccccc2)CC1`, the “cytoprotection (ATP increase)” value is -59.7%.
Same read-out and setting: in the case of `C/C=C(\C)C(=O)O[C@H]1CC(C)=C2C(=O)C=C(C)C2[C@@H]2OC(=O)[C@@](C)(OC(=O)C=C(C)C)C21` (stereo partly drawn) it was 11.5%; in that of `COc1ccc(C(C)=O)cc1CN1C(=O)NC2(CCCCC2C)C1=O` (stereo not drawn), -14.3%; in that of `CN(C)Cc1ccccc1C1(O)c2ccccc2CSc2ccccc21` (stereo not drawn), -4.28%.
Consider `CC(=O)CC(c1ccccc1)C1C(=O)Oc2ccccc2C1=O` (stereo not drawn), for which the “cytoprotection (ATP increase)” value is 19%.
On to `Nc1nc(CC(=O)CSc2ccc(Cl)cc2)nc(Nc2ccc(F)cc2)n1`, for which the cytoprotection (ATP increase) was -29.1% [at 10 µM].
For `O=C(Nc1ccc(O)cc1)c1ccccc1O`, the “cytoprotection (ATP increase)” value is -145%.
Consider `CCn1c(C(C)C)n[nH]c1=S`, for which the “cytoprotection (ATP increase)” value is -26.1%.
As for `CCn1c(-c2ccncc2)n[nH]c1=S`, the “cytoprotection (ATP increase)” value was -8.17%.
For the compound `COCCCNC(=O)C1CC(=O)N(CCc2ccccc2)C1` (stereo not drawn), the “cytoprotection (ATP increase)” value was -12%.
Still for that read-out and setting: in the case of `CCOC(=O)C1CCCN(C(=O)c2cccc(S(=O)(=O)N3CCOCC3)c2)C1` (stereo not drawn) it was 21.6% [at 10 µM].
For the compound `C=CC(C1=CC(=O)C=CC1=O)c1ccc(O)cc1` (stereo not drawn), the “cytoprotection (ATP increase)” value is 14.6%.
In the case of `O=c1c(O)c(Br)ccc2c(Br)c(O)c(O)c(O)c12`, the “cytoprotection (ATP increase)” value was -29.5%.
`C[C@H]1Cc2c(COc3ccccc3)nc3c(c2CO1)CN(C(=O)Nc1cccc(C#N)c1)CC3`: the cytoprotection (ATP increase) was -20.7% [at 10 µM].
Take `CCNc1nc(NC(C)C)nc(OCCOC(=O)c2ccccc2)n1`: the cytoprotection (ATP increase) was -7.6% [at 10 µM].
Consider `COc1cccc(CC(=O)N2CCc3nc(COc4ccccc4)c4c(c3C2)CO[C@@H](C)C4)c1`, for which the “cytoprotection (ATP increase)” value is 16.2% [at 10 µM].
